In article PMC5700166:

Legend:
Assay in all cases: protein-binding microarray (PBM); PBM: ~300 nM protein, 6 mM HEPES pH 7.8, 80 mM KCl, 0.5 mM EDTA, 0.5 mM EGTA, 6% glycerol, 35 ng/ul poly-dIdC, 1% milk, 1 h, room temperature; Ap Aiptasia and Nv Nematostella (sea anemones) / Co Capsaspora / Aq Amphimedon (sponge) / Dm Drosophila / Hu human; RHD is the Rel homology domain; high values mean tight binding
Conditions in all cases: dsDNA, one strand shown
GST-Ap-NF-kB RHD = target: T1, GST-Ap-NF-kB RHD (Exaiptasia pallida (Aiptasia), UniProt A0A913YAJ5 2-422)
T1 sequence: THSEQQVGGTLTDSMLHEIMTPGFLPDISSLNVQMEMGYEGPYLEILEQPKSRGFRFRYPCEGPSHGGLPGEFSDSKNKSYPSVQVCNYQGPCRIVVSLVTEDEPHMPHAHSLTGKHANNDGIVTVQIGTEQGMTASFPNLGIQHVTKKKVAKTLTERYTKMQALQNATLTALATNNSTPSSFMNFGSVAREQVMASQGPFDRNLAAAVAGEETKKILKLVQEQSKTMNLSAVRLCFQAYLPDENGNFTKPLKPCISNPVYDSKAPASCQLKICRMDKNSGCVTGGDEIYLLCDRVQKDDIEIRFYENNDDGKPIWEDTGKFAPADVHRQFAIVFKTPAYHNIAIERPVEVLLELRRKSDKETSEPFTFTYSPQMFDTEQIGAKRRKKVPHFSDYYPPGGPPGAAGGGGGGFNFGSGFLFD

[1] = target: T2, GST-Nv-NF-kB (Cys allele) (Nematostella vectensis, UniProt E5G601 2-411)
T2 sequence: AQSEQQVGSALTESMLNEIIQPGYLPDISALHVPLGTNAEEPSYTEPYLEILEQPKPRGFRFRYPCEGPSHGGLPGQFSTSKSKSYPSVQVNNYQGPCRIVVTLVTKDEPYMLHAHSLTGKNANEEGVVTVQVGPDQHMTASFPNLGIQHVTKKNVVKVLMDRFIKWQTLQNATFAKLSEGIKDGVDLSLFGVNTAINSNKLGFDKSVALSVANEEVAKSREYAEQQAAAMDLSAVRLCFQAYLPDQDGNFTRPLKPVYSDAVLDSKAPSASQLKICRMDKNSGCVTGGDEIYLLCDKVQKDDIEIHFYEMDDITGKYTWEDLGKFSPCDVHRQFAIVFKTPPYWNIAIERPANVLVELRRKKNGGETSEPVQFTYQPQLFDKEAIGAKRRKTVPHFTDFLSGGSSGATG

GST-Co-NF-kB = target: T3, GST-Co-NF-kB (Capsaspora owczarzaki, UniProt F1ARL5 200-546)
T3 sequence: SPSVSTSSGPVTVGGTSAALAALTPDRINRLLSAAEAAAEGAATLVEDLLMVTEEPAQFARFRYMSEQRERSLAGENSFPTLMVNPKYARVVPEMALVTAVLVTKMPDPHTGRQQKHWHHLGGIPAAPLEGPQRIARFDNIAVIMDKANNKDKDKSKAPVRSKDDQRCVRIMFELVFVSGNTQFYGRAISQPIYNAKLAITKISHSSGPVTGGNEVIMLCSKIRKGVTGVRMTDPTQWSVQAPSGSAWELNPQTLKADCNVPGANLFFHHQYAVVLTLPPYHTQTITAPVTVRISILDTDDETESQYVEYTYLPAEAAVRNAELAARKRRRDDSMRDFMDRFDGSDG

GST-Dm-Relish = target: T4, GST-Dm-Relish (Drosophila melanogaster, UniProt Q94527 99-473)
T4 sequence: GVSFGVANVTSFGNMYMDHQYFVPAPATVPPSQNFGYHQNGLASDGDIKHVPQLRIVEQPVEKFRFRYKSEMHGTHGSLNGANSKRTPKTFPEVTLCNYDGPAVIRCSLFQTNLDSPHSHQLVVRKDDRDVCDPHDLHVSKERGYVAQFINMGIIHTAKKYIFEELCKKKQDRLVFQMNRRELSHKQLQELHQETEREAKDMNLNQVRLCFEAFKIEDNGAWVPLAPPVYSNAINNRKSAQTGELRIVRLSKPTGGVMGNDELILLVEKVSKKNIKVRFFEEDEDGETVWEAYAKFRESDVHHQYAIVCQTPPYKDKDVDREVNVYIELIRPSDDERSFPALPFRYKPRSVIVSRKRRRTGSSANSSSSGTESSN

GST-Aq-NF-kB = target: T5, GST-Aq-NF-kB (Amphimedon queenslandica, UniProt A9Y5G7 2-389)
T5 sequence: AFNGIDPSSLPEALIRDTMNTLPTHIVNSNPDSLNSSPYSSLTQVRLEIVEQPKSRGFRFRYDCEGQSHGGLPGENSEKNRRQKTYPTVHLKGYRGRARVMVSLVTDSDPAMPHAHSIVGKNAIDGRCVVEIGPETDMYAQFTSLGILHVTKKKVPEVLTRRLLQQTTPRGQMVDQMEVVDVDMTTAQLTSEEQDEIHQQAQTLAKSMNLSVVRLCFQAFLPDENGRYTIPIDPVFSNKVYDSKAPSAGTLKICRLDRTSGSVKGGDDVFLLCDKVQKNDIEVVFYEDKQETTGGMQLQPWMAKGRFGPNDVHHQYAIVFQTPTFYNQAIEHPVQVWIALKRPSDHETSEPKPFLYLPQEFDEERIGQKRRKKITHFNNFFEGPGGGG

GST-Hu-p50 = GST-Hu-p50 (Homo sapiens, UniProt P19838 7-356)
Chain of GST-Hu-p50 (P19838 7-356): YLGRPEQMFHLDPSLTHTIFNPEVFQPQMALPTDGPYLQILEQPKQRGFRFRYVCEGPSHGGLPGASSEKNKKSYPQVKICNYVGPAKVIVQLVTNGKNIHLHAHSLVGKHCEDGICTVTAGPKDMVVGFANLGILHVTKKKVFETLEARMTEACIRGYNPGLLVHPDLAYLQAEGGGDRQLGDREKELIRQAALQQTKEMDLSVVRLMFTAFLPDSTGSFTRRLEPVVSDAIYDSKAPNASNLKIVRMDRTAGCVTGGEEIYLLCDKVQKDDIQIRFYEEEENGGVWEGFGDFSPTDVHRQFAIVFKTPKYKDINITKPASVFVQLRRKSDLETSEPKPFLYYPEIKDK

| Sequence | binding signal (GST-Ap-NF-kB RHD) | binding signal [1] | binding signal (GST-Co-NF-kB) | binding signal (GST-Dm-Relish) | binding signal (GST-Aq-NF-kB) | binding signal (GST-Hu-p50) |
| --- | --- | --- | --- | --- | --- | --- |
| CCGATTAACATCACAGAGTCCCCTGATGTTAATCGGGTCTTGATTCGCTTGACGCTGCTG | 6.36 z-score | 4.8 z-score | 2.26 z-score | 5.12 z-score | 4.31 z-score | 5.59 z-score |
| CCGATTAACATCAAAATTCCCGATGATGTTAATCGGGTCTTGATTCGCTTGACGCTGCTG | 4.37 z-score | 6.05 z-score | 4.55 z-score | 5.06 z-score | 4.93 z-score | 4.38 z-score |
| CCGATTAACATCAAGGAATTCCCTGATGTTAATCGGGTCTTGATTCGCTTGACGCTGCTG | 6.83 z-score | 7.7 z-score | 4.22 z-score | 8.03 z-score | 8.14 z-score | 5.07 z-score |
| CCGATTAACATCAGGGGGTTAAATGATGTTAATCGGGTCTTGATTCGCTTGACGCTGCTG | 4.33 z-score | 4.07 z-score | 3.62 z-score | 5.86 z-score | 4.49 z-score | 4.29 z-score |
| CCGATTAACATCAAGGGGGATACTGATGTTAATCGGGTCTTGATTCGCTTGACGCTGCTG | 6.74 z-score | 4.59 z-score | 4.72 z-score | 3.41 z-score | 4.99 z-score | 5.48 z-score |
| CCGATTAACATCAGGGATGCCCCTGATGTTAATCGGGTCTTGATTCGCTTGACGCTGCTG | 6.96 z-score | 8.09 z-score | 1.84 z-score | 9.08 z-score | 8.39 z-score | 5.89 z-score |
| CCGATTAACATCAGGGGGTATTATGATGTTAATCGGGTCTTGATTCGCTTGACGCTGCTG | 7.58 z-score | 5.39 z-score | 4.88 z-score | 4.91 z-score | 5.8 z-score | 5.39 z-score |
| CCGATTAACATCAAACCCCCCCTTGATGTTAATCGGGTCTTGATTCGCTTGACGCTGCTG | 6.49 z-score | 4.97 z-score | 4.6 z-score | 7.14 z-score | 5.59 z-score | 5.38 z-score |
| CCGATTAACATCAGGGGGAGCACTGATGTTAATCGGGTCTTGATTCGCTTGACGCTGCTG | 5.93 z-score | 3.91 z-score | 6.25 z-score | 7.14 z-score | 5.5 z-score | 4.89 z-score |
| CCGATTAACATCAGGAGTTCCCATGATGTTAATCGGGTCTTGATTCGCTTGACGCTGCTG | 2.2 z-score | 2.14 z-score | 1.68 z-score | 6.1 z-score | 3.51 z-score | 1.53 z-score |
| CCGATTAACATCAACAACCCCCCTGATGTTAATCGGGTCTTGATTCGCTTGACGCTGCTG | 6.24 z-score | 4.31 z-score | 4.22 z-score | 6.01 z-score | 5.18 z-score | 5.38 z-score |
| CCGATTAACATCAGGGGGAACAATGATGTTAATCGGGTCTTGATTCGCTTGACGCTGCTG | 5.8 z-score | 5.75 z-score | 9.17 z-score | 3.62 z-score | 4.61 z-score | 5.11 z-score |
